High-throughput results (PubChem)
Rows were chosen to be rich in hits. Some 21% of all compounds tested hit in one or more screens of this group.
TDP1 cell noCPT = qHTS for Inhibitors of human tyrosyl-DNA phosphodiesterase 1 (TDP1): qHTS in cells in absence of CPT. Potency, µM (highest dose often 46.2 µM), without a hit: at the highest dose activity change, negative = growth inhibition, actives largely listed as inhibitors. DT40 Tdp1-/- hTDP1 cells, no CPT, ATP luminescence, 48 h. AID 686978, 2013. actives 15% (n = 420,000); also: potency is read from the fitted curve at half-maximal effect; % is scaled to controls: 0 for no effect and ±100 for the full control effect; nearly all actives have a fitted effect of over 55% in size
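Seeded 400 DT40-hTDP1 cells/well (vehicle DMSO, no 20 nM CPT); pinned compounds; ≥48 hr at 37 °C; CellTiter-Glo luminescence as viability measure.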
IL-1B inflam inh = blocks inflammasome-driven IL-1 beta release; actives 4.7% (n = 360,000); activity change, % at 57.5 µM; THP-1 LPS/ATP IL-1B secretion, AlphaLISA, 16 h; stronger effect = lower value; in the data active = activity change below about -50%; inconclusive = mostly about -30% to -49%; also: % is scaled to controls: 0 for no effect and ±100 for the full control effect
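Secreted IL-1B measured by AlphaLISA bead assay after 16 h compound exposure of THP-1 cells; compounds (final up to 57.5 uM) added 1 h before LPS (250 ng/mL) and ATP (1.25 mM) stimulation; lower signal means less secretion.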
ClpP mod = qHTS Assay for Activators of ClpP; AID 651965, 2013; Potency, µM (highest dose often 57.5 µM), inactives show at the highest dose activity change, negative = active; ATP-dependent Clp protease proteolytic subunit (Bacillus subtilis (strain 168)), P80244; actives 1.9% (n = 340,000); purified B. subtilis ClpP, FRET peptide cleavage, 20 min; active = well fitted falling curve with a large enough effect; inconclusive = small, poorly fitted or top-dose-only effect; inactive = no such curve, though single readings can be large or run the other way; also: potency is read from the fitted curve at half-maximal effect; the source files actives as falling curves though it sought activators and does not explain the sign; nearly all actives have a fitted effect of over 65% in size
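ClpP 10 microg/mL final, pH 8 Tris/KCl buffer with BSA, glycerol, Tween-20; compound pinned in; FRET-FV substrate; RT 20 min; Ex320/Em430; ΔFRET vs ADEP 5.8 microM, DMSO, no enzyme.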
DRD3 antagonist = blocks the human D3 dopamine receptor. actives 2.5% (n = 360,000). P35462. max response, negative = inhibition, %. D3R cells, DiscoveRx beta-arrestin luminescence, antagonist mode; stronger effect = lower value; in the data active = max response below about -50%; inconclusive = no clear call, values can overlap the other calls; also: % is scaled to controls: 0 for no effect and ±100 for the full control effect
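Cells expressing the human receptor were seeded at 1500 cells/well, incubated overnight at 37 degrees C in 5% CO2, then exposed to library compounds with dopamine controls for 90 minutes at 37 degrees C before luminescent detection.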
DRD3 agonist = activates the human D3 dopamine receptor; actives 0.58% (n = 410,000); AID 652048; D3R DiscoveRx beta-arrestin cells, luminescence, 90 min; max activation, %; in the data active = max activation above about 30%; also: 0% is about no effect
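Agonist-mode cell screen: cells plated at 1500/well and incubated overnight at 37 °C, then exposed to library compounds for 90 min at 37 °C. Detection reagent was added for 30–60 min at room temperature, and luminescence was read.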
DT40 TDP1 CPT = DT40-hTDP1 cell growth loss with CPT; AID 686979; Potency, µM (top dose mostly 46.2 µM), for the others: at the highest dose activity change, negative = growth inhibition, most hits filed as inhibitors; chicken DT40 Tdp1-/-;hTDP1 cells + 20 nM CPT, ATP luminescence, 48 h; actives 12% (n = 420,000); also: potency is read from the fitted curve at half-maximal effect; % is scaled to controls: 0 for no effect and ±100 for the full control effect; nearly all actives have a fitted effect of over 55% in size
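Cell growth measured by CellTiter-Glo luminescence after a minimum 48 h, 37 C compound exposure with 20 nM CPT in Tdp1-knockout DT40 cells stably expressing hTDP1, seeded 400/well; qHTS titration format.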
* hit, by the source's call; ? = inconclusive; / = no result given; [ ] = another dose, or the depositor's remark. Unless noted, calls follow the shape of the dose curve; as a rule, active = well fitted inhibition curve with a large enough effect; inconclusive = small, poorly fitted or top-dose-only effect; inactive = flat fitted curve, though single readings scatter.

SMILES | TDP1 cell noCPT | IL-1B inflam inh | ClpP mod | DRD3 antagonist | DRD3 agonist | DT40 TDP1 CPT
CC(O)(c1cccc(F)c1)c1nc(-c2cc(F)cc(F)c2)cs1 (configuration not stated) | ? | -12 | 0% | 26 | -13 | 2.9µM*
CCCCc1c(-c2cccc(Cl)c2)ncn1CCc1ccccc1OC | 8.2µM* | -58* | -1% | 32 | 10 | 8.2µM*
COc1cccc(CNS(=O)(=O)c2ccc3c(c2)C(C(C)C)C(=O)N3)c1 (configuration not stated) | 13µM* | / | 3% | / | -6 | ?
CCc1cccc(C)c1NC(=O)c1nc2ccccc2nc1N1CCCCC1 | -50% | / | 3% | / | 7 | ?
COc1cccc(N2C(=O)CSC23C(=O)N(CC(=O)Nc2cc(C)ccc2C)c2ccccc23)c1 (configuration not stated) | ? | / | -1% | / | 5 | ?
CCN(CC)C(=O)[C@H]1C[C@H](CC(=O)NC/C=C(\C)CCC=C(C)C)C(=O)N2CCc3c([nH]c4cc(-c5ccco5)ccc34)[C@]12C | ? | -65* | 4% | -29 | -38 | ?
Cc1c(C(=O)N(Cc2ccc(N(C)C)cc2)Cc2ccco2)oc2cc(Br)ccc12 | 9.2µM* | / | 0% | / | -16 | 23µM*
CCCn1c(SCc2nc(-c3cccs3)no2)nnc1-c1ccncc1 | ? | -1 | 1% | 31 | 22 | -26%
Cc1nc(C)c(-c2ccc(SCC(=O)Nc3cccc(Cl)c3)nn2)s1 | ? | 3 | -5% | 10 | 10 | 26µM*
CO[C@H]1[C@H](NC(=O)c2ccsc2)c2ccccc2C12CCN(Cc1cccc3ncccc13)CC2 | ? | / | / | / | / | -11%[9.04 µM]
COc1ccc(-n2cc(-c3ccccc3)[nH]c2=S)c(OC)c1 | 5.8µM* | ? | ? | -11 | -2 | 7.3µM*
COc1ccc(N(CC(=O)NCCSC2CCCCC2)S(=O)(=O)c2ccc(C)cc2)cc1 | 23µM* | -4 | -5% | 7 | 1 | -88%
CCOC(=O)c1cc2c(N)c(C(=O)c3cc(C#N)c(SC)nc3C)sc2nc1C | 10µM* | 15 | 10% | -15 | -9 | 13µM*
CC(C)NC(=O)c1onc(CSc2nc3ccccc3[nH]2)c1C(=O)NC(C)C | -7% | -3 | -1% | -19 | -14 | -11%
Cc1ccc(-c2csc(NC(=O)c3ccco3)n2)cc1C | ? | -26 | / | 21 | 0 | -9%
Cc1cc(C(=O)N2CCN(C(c3ccccc3)c3ccccc3)CC2)no1 | ? | 0 | 1% | -13 | -17 | ?
CCOc1ccc(-c2[nH]ncc2Oc2ccccc2OCC)c(O)c1 | ? | -15 | -1% | -2 | 4 | 6.5µM*
CCOc1ccccc1Nc1sc(C(=O)c2ccccc2)c(N)c1C(=O)NCCc1ccccc1 | ? | / | -1% | / | 7 | ?
COC(=O)c1ccc(Nc2nc(-c3ccncc3)nc3ccccc23)cc1 | 4% | 23 | -19% | 0 | 2 | -19%
Cc1ccc(NC(=O)/C(C#N)=C(\N)C(Cl)(Cl)Cl)nc1 | 2.1µM* | -100* | -2% | 6 | 0 | 0.58µM*
O=C(/C=C/C=C/c1ccccc1)c1ccco1 | 18µM* | ? | -1% | ? | -2 | ?
C=CCN(c1ccccc1C(=O)O)S(=O)(=O)c1ccc(C)cc1 | -7% | -6 | / | 16 | 4 | 9%
CCc1ccc(S(=O)(=O)c2cnc3ccc(OC)cc3c2N2CCCC(C)C2)cc1 (configuration not stated) | ? | / | -2% | / | -14 | 16µM*
COc1cc(Cl)c(C)cc1NC(=O)c1sc2nc3n(c(=O)c2c1C)CCCCC3 | -6% | / | -11% | / | 7 | 8%
CCCn1c(COc2cccc(C)c2)nc2ccccc21 | 21µM* | / | 1% | / | 41* | ?
SMILES | TDP1 cell noCPT | IL-1B inflam inh | ClpP mod | DRD3 antagonist | DRD3 agonist | DT40 TDP1 CPT
O=S(=O)(c1ccc2c(c1)CCN2)N1CCOCC1 | 5% | 2 | -6% | -3 | 8 | -2%
Cc1ccn2c(NC3CCCC3)c(-c3ccsc3)nc2c1 | -25% | 27 | / | 6 | 13 | ?
O=C(Nc1nnc(-c2ccco2)o1)C1CC1 | -2% | -7 | 1% | -4 | -2 | 2%
COc1ccc(Cn2c(=O)[nH]c3cc(C(=O)NC4CCN(Cc5ccccc5)CC4)ccc32)cc1 | ? | ? | / | -67* | -16 | ?
COc1ccc(C2(CNC(C)=O)CCOCC2)cc1OC | 3% | 18 | -2% | 23 | 4 | 2%
O=C(N/N=C/c1cc([N+](=O)[O-])ccc1O)c1ccc2c(c1)OCCO2 | 1.5µM* | 18 | 0% | -64* | -14 | 2.1µM*
O=C(NN1C(=O)/C(=C/c2ccc(O)cc2)SC1=S)c1cccc(O)c1 | ? | -15 | -2% | -7 | -1 | ?
COc1cccc(OC)c1OCCOc1ccccc1OC(C)C | ? | 16 | 1% | 14 | 4 | ?
CC(=O)Nc1ccc(NC(=O)COc2cc(C)cc3oc(=O)cc(C)c23)cc1 | 7% | 13 | ? | 9 | 5 | -11%
C/C(=N\NC(=O)c1ccc(Cl)c(S(=O)(=O)Nc2ccccc2Cl)c1)c1ccncc1 | ? | 15 | -2% | 5 | 0 | ?
O=C1c2ccccc2C(=O)N1/N=C/c1ccc(O)c(O)c1O | ? | -1 | / | 3 | 16 | 4.1µM*
COc1ccc(C(=O)NCCCCCCNC(=O)c2ccc(OC)cc2)cc1 | -20% | 7 | 1% | ? | -22 | -2%
CCOc1ccc(CN(C)C(=O)CNC(=O)c2cc(OC)c(OC)c(OC)c2)cc1 | -18% | 6 | -1% | 5 | -1 | 1%
COC(=O)c1cc(S(=O)(=O)NCCc2cccc(C)c2)cn1C | -20% | -11 | / | 8 | -6 | 9%
O=C1C(=O)N(C2CCN(S(=O)(=O)c3ccc(F)cc3)CC2)CCN1Cc1ccccc1 | 33% | / | 1% | / | 1 | 5%
Cc1ccc2c(CN3CCN(C(=O)c4ccc(Br)cc4)CC3)cc(=O)oc2c1 | ? | / | 0% | / | -24 | 21µM*
O=C(CCl)N1CCN(S(=O)(=O)c2ccc3c(c2)OCCCO3)CC1 | 3.7µM* | -96* | 0% | -18 | -5 | 5.2µM*
